Out of some 86,000 compounds screened, about 1,400 (1.6%) were called active. This is one part of a sample in which actives are shown more often than they occur. Cut-off read from the data, not from the text of the source: active = inhibition above about 50%; inactive = the rest.
What follows are compounds tested against Estrogen receptor (Homo sapiens) (UniProt P03372) (assay: ERα–SRC-1 coactivator interaction inhibitors, primary screen, biochemical, TR-FRET, ERα LBD, estradiol-bound (AID 629;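 note: 0% = receptor plus peptide control and 100% = peptide only without receptor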)). Settings: TR-FRET ER-alpha LBD / SRC-1 peptide, at 25.6 µM, hits give high values.
Sequence of Estrogen receptor (Homo sapiens) (P03372 whole entry, looked up, the tested form may be a part): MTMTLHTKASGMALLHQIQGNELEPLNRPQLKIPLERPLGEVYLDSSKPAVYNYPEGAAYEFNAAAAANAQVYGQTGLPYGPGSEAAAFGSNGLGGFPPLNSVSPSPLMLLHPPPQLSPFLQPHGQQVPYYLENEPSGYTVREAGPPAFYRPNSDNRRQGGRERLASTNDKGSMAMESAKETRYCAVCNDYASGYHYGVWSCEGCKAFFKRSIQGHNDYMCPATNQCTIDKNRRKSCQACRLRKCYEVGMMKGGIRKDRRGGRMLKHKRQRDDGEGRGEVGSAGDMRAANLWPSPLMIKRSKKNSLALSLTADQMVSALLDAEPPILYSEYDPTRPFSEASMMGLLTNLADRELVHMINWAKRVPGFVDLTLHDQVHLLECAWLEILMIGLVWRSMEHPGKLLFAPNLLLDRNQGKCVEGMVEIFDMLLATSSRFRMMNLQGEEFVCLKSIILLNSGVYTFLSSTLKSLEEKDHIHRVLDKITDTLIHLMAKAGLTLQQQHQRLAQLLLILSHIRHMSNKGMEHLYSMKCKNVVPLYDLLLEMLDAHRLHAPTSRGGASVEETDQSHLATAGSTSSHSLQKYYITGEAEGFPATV
In the case of `CCc1ccc(CNC(=O)CCc2nc(-c3cccs3)no2)cc1`, the inhibition is reported as 0.94% (inactive).
For `Cc1cccn2c(=O)c(/C=C(\C#N)S(=O)(=O)c3ccc(Cl)cc3)c(N3CCC(C(N)=O)CC3)nc12`, the inhibition was -0.02% (inactive).
For `CCCCOc1ccc(C(=O)NCc2ccncc2)cc1`, the inhibition was 1.95% (inactive).
`N#CC1=C(N)Oc2c(sc3ccccc23)C1c1ccco1` (centres undefined) was tested, and the inhibition was 85.9% [fluorescence artefact?] (active).
For `Brc1ccc(-c2nnc(-c3ccccc3)o2)o1`, the inhibition was 12.2% (inactive).
In the case of `CC(C)(C)n1nnnc1C(c1ccc(Cl)cc1)N1CCSCC1` (centres undefined), the inhibition is reported as -5.89% (inactive).
`Cc1cccc(N2CCN(C(c3ccc(N(C)C)cc3)c3nnnn3C(C)(C)C)CC2)c1C` (centres undefined) was tested, and the inhibition was 1.11% (inactive).
For `COC(=O)c1[nH]c2ccccc2c1NC(=O)CN1CCCc2ccccc21`, the inhibition was 66.9% [fluorescence artefact?] (active).
For `O=C(Nc1nc(-c2ccncc2)cs1)C1COc2ccccc2O1` (centres undefined), the inhibition was 1.84% (inactive).
For `COc1ccc(C)c2sc(=NC(=O)c3ccc(C#N)cc3)n(C)c12`, the inhibition was 79.7% [fluorescence artefact?] (active).
`C=C(C)CNC(=S)/N=c1\scc(C)n1CC` was tested, and the inhibition was 64.7% [fluorescence artefact?] (active).
`COC(=O)C1=C(C(=O)OC)C2(OC1c1ccc(Br)cc1)C(=O)c1ccccc1C2=O` (centres undefined) was tested, and the inhibition was -2.52% (inactive).
For `COc1ccc(C(=O)Nc2nc(-c3ccc(S(=O)(=O)N4CCOCC4)cc3)cs2)cc1`, the inhibition was 3.26% (inactive).
For `CCCCNC(=O)C1(c2ccc(OC)cc2)CCOCC1`, the inhibition was 25.4% (inactive).
For `Cc1cccc(-c2nc3c(c(SCC(=O)N4CCOCC4)n2)CCCC3)c1`, the inhibition was -17.1% (inactive).
With `COC(=O)c1cnn2c(C(F)(F)F)cc(-c3ccco3)nc12` the inhibition was 62.1% (active).
`COc1ccc(Cc2nnc(NC(=O)Cc3cccs3)s2)cc1` was tested, and the inhibition was 97.3% [fluorescence artefact?] (active).
With `CSc1ccc(S(=O)(=O)Nc2cccc(F)c2)cc1` the inhibition was 61.3% (active).
For `Cn1c(=NC(=O)CSCC(=O)N2CCCCC2)sc2ccccc21`, the inhibition was -2.22% (inactive).
`CCOc1ccccc1C(=O)NC1CC2CCCC(C1)N2Cc1ccccc1` (centres undefined) was tested, and the inhibition was 1.91% (inactive).
With `COC(=O)c1[nH]c2cccc(C)c2c1NC(=O)CN1CCCc2ccccc21` the inhibition was 33.1% (inactive).
For `Cc1nc(-c2ccc(NC(=O)c3cccs3)cc2)cs1`, the inhibition was -16.8% (inactive).
`COc1nc(NC2CCCCC2)nc(N2CCCCCC2)n1` was tested, and the inhibition was 6.7% (inactive).
With `O=c1c2ccccc2nc(CSc2nnnn2-c2ccccc2)n1-c1ccccc1` the inhibition was 70% [fluorescence artefact?] (active).
With `Cc1ccc(S(=O)(=O)Oc2ccc(/C=N/NC(=O)c3c(Cl)cnn3C)cc2)cc1` the inhibition was -7.62% (inactive).
In the case of `C=CCn1c(CC(=O)Nc2cccc(OC)c2)nnc1SCC(=O)NC1CCCCC1`, the inhibition is reported as -5.03% (inactive).
For `Cc1cnc(C(=O)OCC(=O)Nc2ccc(Cl)cc2Cl)cn1`, the inhibition was -9.26% (inactive).
For `CCOC(=O)N1CCN(C(=O)c2cc3c(ccc4ccccc43)oc2=O)CC1`, the inhibition was -9.07% (inactive).
In the case of `O=C(Nc1ccc2c(c1)OCCO2)c1ccncc1`, the inhibition is reported as -22.6% (inactive).
`COc1ccc(-n2c(SCC(=O)Nc3sc4c(c3C#N)CCCC4)nnc2-c2ccc(O)cc2)cc1` was tested, and the inhibition was 78.5% [fluorescence artefact?] (active).
`CC1=C(C(=O)Nc2ccccc2)C(c2ccco2)C(C#N)=C(SCC(N)=O)N1` (centres undefined) was tested, and the inhibition was -3.05% (inactive).
`CCOC(=O)/C(C#N)=C\c1c(C)cc(C)c(COC(C)=O)c1C` was tested, and the inhibition was -6.55% (inactive).
In the case of `COC(=O)C1=C(Nc2ccc(C)cc2)C=C(C)C(C(=O)OC)C1c1ccc(F)cc1` (centres undefined), the inhibition is reported as -7.97% (inactive).
With `OC(CN=c1sc2ccccc2n1CC(O)COc1ccccc1)COc1ccccc1` (centres undefined) the inhibition was -21.1% (inactive).
`O=C(c1cc2sccc2n1Cc1ccc(F)cc1)N1CCc2ccccc21` was tested, and the inhibition was -24.7% (inactive).
In the case of `CCOC(=O)/C=c1\s/c(=C\c2ccccc2OC)c(=O)n1CC(=O)N1CCOCC1`, the inhibition is reported as -4.48% (inactive).
`CCOc1cc(NC(=O)c2ccco2)c(OCC)cc1NC(=O)COc1ccccc1` was tested, and the inhibition was 77.7% [fluorescence artefact?] (active).
For `CC(C)(C)c1ccc(OC2=CS(=O)(=O)c3ccccc32)cc1`, the inhibition was -1.62% (inactive).
In the case of `CN(Cc1ccccc1)C(=O)COc1ccccc1`, the inhibition is reported as 21% (inactive).
For `O=C(COC(=O)C12CC3CC(CC(C3)C1)C2)NCc1ccco1`, the inhibition was 21% (inactive).
For `COc1ccc(CC(=O)Nc2ccc(-c3nnc(-c4ccccc4)o3)cc2)cc1`, the inhibition was 40.1% (inactive).
With `O=c1nc2s/c(=C\c3ccco3)c(=O)n2nc1Cc1ccccc1` the inhibition was 28.7% (inactive).
In the case of `O=C(CN1CCN(C(=O)c2ccco2)CC1)Nc1ccc2c(c1)OCO2`, the inhibition is reported as -22.6% (inactive).
With `Cn1c(=NC(=O)c2cnccn2)sc2ccccc21` the inhibition was 56.8% [fluorescence artefact?] (active).
`COc1ccc(C)cc1-n1nnnc1SCC(=O)c1cc(C)n(Cc2ccco2)c1C` was tested, and the inhibition was 56% [fluorescence artefact?] (active).
`O=C1/C(=C/c2cccs2)CCc2ccccc21` was tested, and the inhibition was 5.05% (inactive).
For `Cc1cccc(C(=O)Nc2ccccc2N2CCN(c3ccc(F)cc3)CC2)c1`, the inhibition was -12.2% (inactive).
With `COc1ccc(C(=O)N2CC3(C)CC2CC(C)(C)C3)cc1OC` (centres undefined) the inhibition was -3.82% (inactive).
For `CCOC(=O)Cc1csc(NC(=O)CSc2nnc(-c3cccnc3)n2Cc2ccco2)n1`, the inhibition was -5.63% (inactive).
With `CCC(c1nnnn1C(C)(C)C)N(Cc1cc2cccc(C)c2n2nnnc12)C1CCCC1` (centres undefined) the inhibition was -3.95% (inactive).
`CC(Sc1nc2ccccc2c(=O)n1Cc1ccco1)C(=O)c1ccccc1` (centres undefined) was tested, and the inhibition was 4.97% (inactive).
In the case of `O=C(CN1CCCCCC1)N1c2ccccc2Sc2ccc(C(F)(F)F)cc21`, the inhibition is reported as -9.51% (inactive).
In the case of `CN(C)c1ccnc2sc3c(=O)n(-c4ccc(Cl)cc4)cnc3c12`, the inhibition is reported as 42.5% (inactive).
For `O=C(CSc1nc2cccnc2n1Cc1ccccc1)N1CCc2ccccc21`, the inhibition was 34.4% (inactive).
`CCOc1cccc(-c2nn3c(-c4ccccn4)nnc3s2)c1` was tested, and the inhibition was 2.04% (inactive).
In the case of `CC(=O)Nc1cccc(Oc2cc(C#N)c(C#N)cc2N2CCOCC2)c1`, the inhibition is reported as 8.98% (inactive).
`O=C(CN1C(=O)CC(c2ccccc2)=Nc2ccccc21)NC1CCCCC1` was tested, and the inhibition was -6.54% (inactive).
`Cc1cc(C)c2c(n1)nn1c(N3CCN(c4cccc(Cl)c4)CC3)cc(C)nc21` was tested, and the inhibition was 73.8% (active).
With `Fc1ccc(-c2ccc(-c3nn4c(-c5ccco5)nnc4s3)o2)cc1` the inhibition was 69.7% [fluorescence artefact?] (active).
`COc1ccccc1N1CCN(C(=O)c2cn(-c3ccccc3)nc2-c2cccnc2)CC1` was tested, and the inhibition was 0.39% (inactive).
`CC(C)(C)c1ccc(C(=O)NCC(=O)OCN2C(=O)c3ccccc3C2=O)cc1` was tested, and the inhibition was 0.65% (inactive).
With `N#CC(=C1CCCC1)c1nc(-c2ccc(Cl)cc2)cs1` the inhibition was -5.55% (inactive).
With `CCCC1(C(=O)OCC)NC(c2ccc(N(C)C)cc2)C2C(=O)N(c3ccc4c(c3)OCCO4)C(=O)C21` (centres undefined) the inhibition was -19% (inactive).
With `CC1(c2ccccc2Cl)NC(=O)N(CC(=O)NC(=O)NCc2ccco2)C1=O` (centres undefined) the inhibition was 9.78% (inactive).
With `Cc1nc2ccc(C(=O)N3CCN(c4ccccc4)CC3)cc2s1` the inhibition was -14.9% (inactive).
`COc1ccc(OC)c(NC(=O)c2cnn(-c3ccccc3Cl)c2NC(=O)c2ccco2)c1` was tested, and the inhibition was -3.16% (inactive).
For `COc1ccc(C(=O)Cc2cnn(-c3ccccc3)c2)c(O)c1`, the inhibition was -7.1% (inactive).
With `Cc1ccc(NC(=S)NC(NC(=O)Cc2cccc3ccccc23)C(Cl)(Cl)Cl)cc1` (centres undefined) the inhibition was 57% [fluorescence artefact?] (active).
With `CCOc1ccccc1/C=c1\sc2nc(-c3ccco3)nn2c1=O` the inhibition was 57.2% (active).
For `O=C(CCC(=O)c1cccs1)NCc1ccccc1`, the inhibition was 3.23% (inactive).
In the case of `Cc1ccccc1-c1nnc(SCC(=O)NCc2ccc3c(c2)OCO3)n1C`, the inhibition is reported as -3.86% (inactive).
In the case of `CS(=O)(=O)n1nc(-c2ccccc2)nc1NCc1ccco1`, the inhibition is reported as -3% (inactive).
In the case of `CCSc1ccccc1C(=O)NCc1ccc(OC)cc1`, the inhibition is reported as -6.6% (inactive).
In the case of `O=C(Cc1cccc2ccccc12)Nc1ccc2oc(-c3ccccc3)nc2c1`, the inhibition is reported as -1.24% (inactive).
For `CC1CCCCC1NC(=O)C1CCCN1S(=O)(=O)c1cccc2nsnc12` (centres undefined), the inhibition was 11.2% (inactive).
In the case of `Cc1cc(=O)oc2cc(OCC3CC(c4ccccc4Cl)=NO3)ccc12` (centres undefined), the inhibition is reported as 3.5% (inactive).
For `C=CCc1ccc(OCCOc2cccc(/C=N/n3cnnc3)c2)c(OC)c1`, the inhibition was -8.6% (inactive).
In the case of `CCN(CC)CC(=O)c1c[nH]c2ccc(OC)cc12`, the inhibition is reported as -8.61% (inactive).
In the case of `CCS(=O)(=O)c1ccc2oc(SCC(=O)N3c4ccccc4CC3C)nc2c1` (centres undefined), the inhibition is reported as 14% (inactive).
In the case of `Cn1c2ccccc2c2c(C(=O)N3CCN(c4ccc(F)cc4)CC3)cn(C3CCCC3)c(=O)c21`, the inhibition is reported as 8.84% (inactive).
With `CCCc1noc2c1/C(=N\O)CCC2` the inhibition was -11.6% (inactive).
In the case of `Cc1cc2c(c(=O)n1Cc1ccco1)C(c1ccccc1)C(C#N)=C(N)O2` (centres undefined), the inhibition is reported as -11.1% (inactive).
In the case of `FC(F)(F)c1nnc2sc(-c3ccco3)nn12`, the inhibition is reported as 2.64% (inactive).
For `COc1ccc(N2CCN(C(=O)CSc3ncnc4c3cnn4-c3ccc(OC)cc3)CC2)cc1`, the inhibition was -7.43% (inactive).
With `COc1ccc(-n2nnnc2SCC(=O)Nc2ccccc2)cc1` the inhibition was -12.4% (inactive).
For `CCNCCC(=O)N1c2ccccc2Sc2ccc(NC(=O)OCC)cc21`, the inhibition was -22% (inactive).
`Cc1ccc(CN(C(=O)c2sc3ccccc3c2Cl)C2CCS(=O)(=O)C2)cc1` (centres undefined) was tested, and the inhibition was 6.88% (inactive).
In the case of `COC(=O)c1c(NC(=O)CSc2nncs2)sc2c1CCCCC2`, the inhibition is reported as -1.55% (inactive).
`CC1Cc2ccccc2N1C(=O)CSc1nnc(-c2ccc(S(=O)(=O)N3CCCCC3)cc2)o1` (centres undefined) was tested, and the inhibition was 72.8% [fluorescence artefact?] (active).

From PubChem BioAssay AID629 (Emory University Molecular Libraries Screening Center, 2007)
